The source of these data is PubChem BioAssay (NCATS).

The target in assay [1] is Estrogen receptor (Homo sapiens) (UniProt P03372). As to the kind of experiment: qHTS assay for small molecule agonists of estrogen receptor alpha signaling (AID 588514; calls by dose curve;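 note: 0% = vehicle only and 100% = reference agonist; nearly all actives have a fitted effect of over 70% in size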). In outline: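 Cells were plated at 5000/well, incubated 4 hrs at 37 C, dosed with compound titration series, incubated 18 hrs at 37 C, loaded with CCF4 dye for 2 hrs at RT, then fluorescence was read.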
Chain of Estrogen receptor (Homo sapiens) (P03372 whole entry, looked up): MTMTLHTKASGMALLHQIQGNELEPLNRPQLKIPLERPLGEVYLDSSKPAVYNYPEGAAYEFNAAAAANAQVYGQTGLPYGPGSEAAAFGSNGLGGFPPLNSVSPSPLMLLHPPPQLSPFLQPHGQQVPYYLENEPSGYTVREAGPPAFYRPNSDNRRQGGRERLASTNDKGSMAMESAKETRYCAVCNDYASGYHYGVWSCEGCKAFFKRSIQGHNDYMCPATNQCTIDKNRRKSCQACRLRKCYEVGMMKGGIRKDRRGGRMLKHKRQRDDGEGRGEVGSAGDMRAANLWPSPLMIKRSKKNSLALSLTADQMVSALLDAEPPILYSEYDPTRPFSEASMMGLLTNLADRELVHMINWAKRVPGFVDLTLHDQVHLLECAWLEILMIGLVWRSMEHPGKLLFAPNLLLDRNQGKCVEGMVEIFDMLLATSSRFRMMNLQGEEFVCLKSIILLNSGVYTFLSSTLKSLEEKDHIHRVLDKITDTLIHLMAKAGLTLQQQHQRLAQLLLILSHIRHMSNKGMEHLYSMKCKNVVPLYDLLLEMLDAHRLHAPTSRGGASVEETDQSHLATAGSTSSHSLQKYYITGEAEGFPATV

Assay [2] is described as follows: qHTS assay for small molecule antagonists of peroxisome proliferator-activated receptor delta signaling (AID 588535; active = well fitted inhibition curve with a large enough effect in the signal ratio, with a control signal flat, not every such curve was filed as active; the % refers to the signal ratio;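 for max response: cells co-treated with a PPAR-delta agonist as stimulator during compound exposure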). Conditions: HEK293T PPARd-UAS-bla, beta-lactamase FRET ratio, 18 h; 460 nm channel. The gist of the method: (§1)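 Reporter: UAS-bla under PPAR-delta response element, HEK293T host. Medium: 2% charcoal/dextran FBS. Dosing: titration, 18 hrs, 37 C. Detection: CCF4, 2 hrs RT, 405 ex/460 and 530 em.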
In general terms: qHTS replaces the single test concentration by a dilution series.

Assay [3] addresses Peroxisome proliferator-activated receptor delta (Homo sapiens) (UniProt Q03181). Described as above. In outline:
as §1

The target in assay [4] is Vitamin D3 receptor (Homo sapiens) (UniProt P11473). Kind of assay: qHTS assay for small molecule antagonists of vitamin D receptor signaling (AID 588541; calls by dose curve;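 note: receptor activated by calcitriol during compound treatment; series mostly up to about 77 µM; % is set by controls: 0 for no effect and ±100 for the full control effect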). The gist of the method:
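VDR-UAS-bla HEK293T cells (2000/well, 2% charcoal-stripped FBS) were treated with titrated compounds plus 1-alpha,25-dihydroxyvitamin D3 (50 nM or 3 nM final) for 16 h at 37 C. CCF4 beta-lactamase fluorescence was read; Hill fits gave IC50.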

For assay [5], the target named is Thyroid hormone receptor beta (Homo sapiens) (UniProt P10828). As to the kind of experiment: qHTS assay for small molecule agonists of thyroid hormone receptor beta signaling (AID 588545; calls by dose curve). In outline: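 HEK 293 TR-UAS-bla; agonist mode; 18 hrs, 37 C; CCF4, ex 405/em 460 and 530 nm; norm. T3 10 nM = 100%, DMSO = 0%; Hill fit → EC50, efficacy.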
Chain of Thyroid hormone receptor beta (Homo sapiens) (P10828 whole entry, looked up): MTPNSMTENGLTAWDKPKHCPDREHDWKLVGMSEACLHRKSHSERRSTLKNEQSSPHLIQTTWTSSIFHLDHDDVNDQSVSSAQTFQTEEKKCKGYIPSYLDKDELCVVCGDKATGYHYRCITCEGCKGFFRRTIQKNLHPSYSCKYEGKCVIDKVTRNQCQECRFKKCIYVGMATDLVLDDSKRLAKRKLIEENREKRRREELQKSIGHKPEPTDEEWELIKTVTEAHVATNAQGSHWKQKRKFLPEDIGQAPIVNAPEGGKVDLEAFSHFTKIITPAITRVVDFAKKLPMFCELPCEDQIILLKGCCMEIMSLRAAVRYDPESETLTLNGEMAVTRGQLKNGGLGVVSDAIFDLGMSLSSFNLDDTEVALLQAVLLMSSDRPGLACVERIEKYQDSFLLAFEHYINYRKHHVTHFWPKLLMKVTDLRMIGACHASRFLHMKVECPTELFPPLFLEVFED
Assay [6] in a line: qHTS assay for small molecule antagonists of retinoid X receptor alpha signaling (AID 588546; active = well fitted inhibition curve with a large enough effect in the signal ratio, with a control signal flat, not every such curve was filed as active; the % refers to the signal ratio;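 note: cells stimulated with 9-cis-retinoic acid as agonist; % is set by controls: 0 for no effect and ±100 for the full control effect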). The following applies: HEK293T RXRa-UAS-bla, beta-lactamase ratio, antagonist mode; measured here: W530 green channel, cytotoxicity proxy. The gist of the method: (§2)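 Beta-lactamase reporter inhibition, read as CCF4 fluorescence ratio (ex 405, em 460/530 nm) after 2 h at RT. HEK293T UAS-bla cells, 2500/well, were stimulated with 9-cis-RA at 500 or 100 nM final alongside test compound for 18 h at 37 C.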

The target in assay [7] is Retinoic acid receptor RXR-alpha (Homo sapiens) (UniProt P19793). The description is as above. Conditions: HEK293T RXRa-UAS-bla, beta-lactamase ratio, antagonist mode. In outline: as §2
Chain of Retinoic acid receptor RXR-alpha (Homo sapiens) (P19793 whole entry, looked up): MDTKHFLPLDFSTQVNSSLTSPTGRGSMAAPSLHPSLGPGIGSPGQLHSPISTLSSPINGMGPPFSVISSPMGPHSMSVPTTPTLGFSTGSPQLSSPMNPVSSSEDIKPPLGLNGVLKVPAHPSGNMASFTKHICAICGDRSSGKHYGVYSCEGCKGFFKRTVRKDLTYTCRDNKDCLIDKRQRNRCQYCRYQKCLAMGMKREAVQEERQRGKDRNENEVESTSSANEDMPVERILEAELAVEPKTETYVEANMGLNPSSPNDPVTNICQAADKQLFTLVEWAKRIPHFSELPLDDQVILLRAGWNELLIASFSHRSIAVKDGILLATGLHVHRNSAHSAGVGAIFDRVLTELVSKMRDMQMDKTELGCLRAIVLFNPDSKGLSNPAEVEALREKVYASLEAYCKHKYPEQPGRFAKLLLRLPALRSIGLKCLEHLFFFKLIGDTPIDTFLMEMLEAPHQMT
A short description of assay [8]: qHTS assay for small molecule activators of the p53 signaling pathway (AID 651743; active = well fitted activation curve with a large enough effect in the signal ratio, not every such curve was filed as active; the % refers to the signal ratio; note: series mostly up to about 92 µM; % of control where 0% means no effect). The following applies: HCT-116 p53RE-bla, beta-lactamase FRET ratio, 16 h; activation: stronger effect = higher value. In outline:
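Cell-based beta-lactamase reporter (p53 response elements, HCT-116 background). After a 5-hour preincubation, cells received compound for 16 hours at 37 C; substrate development ran 2 hours at room temperature.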

The nature of assay [9]: qHTS assay for environmental chemicals that activate the Aryl hydrocarbon Receptor (AhR) signaling pathway (AID 651777). Note: % of control where 0% means no effect; nearly all actives have a fitted effect of over 15% in size. The following applies: 1A2-DRE human hepatoma cells, luciferase, 24 h; activation: stronger effect = higher value. The gist of the method:
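Quantitative HTS in stably transfected human liver-derived cells whose luciferase gene sits downstream of the CYP1A2 promoter and dioxin response element. After 24 hr exposure at 37 C, One-Glo luminescence was measured.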

In assay [10] the target is Peroxisome proliferator-activated receptor alpha (Homo sapiens) (UniProt Q07869). As to the kind of experiment: qHTS assay for small molecule agonists of the peroxisome proliferator-activated receptor alpha (PPARalpha) signaling pathway (AID 651778). Note: % of control where 0% means no effect. The following applies: PathHunter PPARalpha complementation, chemiluminescence, 6 h; max response: stronger effect = higher value. The gist of the method:
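Cells plated at 2,000/well and held overnight at 37 C, 5% CO2, then compound added by pin tool for 6 hr; after PathHunter detection reagent and 60 min at room temperature, chemiluminescence from enzyme complementation was read.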

Assay [11] is described as follows: qHTS assay for small molecule agonists of the antioxidant response element (ARE) signaling pathway measured by Nrf2-dependant transcriptional activity (AID 720636; active = well fitted curve in the direction sought with a large enough effect in the repeat runs; an effect the other way counts as inactive or inconclusive; note: potency is the fitted concentration of half-maximal effect; for activation: % of control where 0% means no effect). The gist of the method: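 Quantitative HTS format in HepG2 cells stably expressing an ARE-luciferase reporter; 16 hr compound treatment at 37 C, luciferase signal detected with ONE-Glo.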
A short description of assay [12]: qHTS assay for small molecule agonists of the antioxidant response element (ARE) signaling pathway measured by Nrf2-dependant transcriptional activity - cell viability counter screen (AID 720653; active = well fitted curve in the direction sought with a large enough effect in the repeat runs; an effect the other way counts as inactive or inconclusive; note: % is set by controls: 0 for no effect and ±100 for the full control effect). Conditions: ARE-bla HepG2 viability, CellTiter-Glo ATP luminescence, 16 h; max response: stronger effect = lower value. In outline: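 ARE-bla HepG2 cells (2,000/well) rested 5 hrs at 37C/5% CO2, then exposed to compounds in DMSO for 16 hrs. Viability was read in the same wells as intracellular ATP by luminescence, 30 min at room temperature after reagent addition.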

Assay [13] can be described thus: qHTS assay for cell viability of HEK293 cells (AID 743288). Note: % is set by controls: 0 for no effect and ±100 for the full control effect; nearly all actives have a fitted effect of over 50% in size. The following applies: ATP luminescence (CellTiter-Glo), 18 h; max response: stronger effect = lower value. The gist of the method:
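The Tox21 protocol used parental HEK293 cells treated for 18 h at 37 C with compounds delivered by pintool; ATP-coupled luminescence after 30 min at room temperature gave viability.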

A short description of assay [14]: qHTS assay for cell viability of the p53RE-bla HCT-116 cell line (AID 743292). Note: % is set by controls: 0 for no effect and ±100 for the full control effect; nearly all actives have a fitted effect of over 55% in size. In outline: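 Viability of compound-treated p53RE-bla HCT-116 cells is taken from ATP-dependent luciferase luminescence. Treatment lasts 16 h at 37 C after a 5 h settling period; detection follows 30 min at room temperature.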
In assay [15] the target is Nuclear receptor subfamily 1 group I member 2 (Rattus norvegicus) (UniProt Q9R1A7). As to the kind of experiment: qHTS assay for small molecule activators of the rat pregnane X receptor (rPXR) signaling pathway (AID 651751; call rule not given here; note: 0% is about no effect). Conditions: rPXR reporter cells, luciferase (One-Glo), 24 h.
Chain of Nuclear receptor subfamily 1 group I member 2 (Rattus norvegicus) (Q9R1A7 whole entry, looked up): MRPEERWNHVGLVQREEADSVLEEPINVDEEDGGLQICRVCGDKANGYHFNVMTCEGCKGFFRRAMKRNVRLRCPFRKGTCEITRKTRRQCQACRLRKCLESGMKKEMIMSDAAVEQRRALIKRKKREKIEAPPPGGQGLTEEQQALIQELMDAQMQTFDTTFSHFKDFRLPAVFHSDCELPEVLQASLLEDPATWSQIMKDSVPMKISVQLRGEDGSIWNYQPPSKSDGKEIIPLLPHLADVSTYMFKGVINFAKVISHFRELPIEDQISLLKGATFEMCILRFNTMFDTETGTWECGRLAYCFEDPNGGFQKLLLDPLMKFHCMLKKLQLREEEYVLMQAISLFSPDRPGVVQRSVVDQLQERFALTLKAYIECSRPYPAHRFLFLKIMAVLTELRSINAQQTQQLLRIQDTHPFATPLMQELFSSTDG
The nature of assay [16]: qHTS assay for small molecule activators of the human pregnane X receptor (PXR) signaling pathway (AID 720659; call rule not given here; note: 0% is about no effect).
The nature of assay [17]: qHTS assay for small molecule agonists of retinoid X receptor alpha signaling (AID 588544; calls by dose curve;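 for activation: 0% = DMSO basal wells and 100% = reference agonist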). The following applies: HEK293T RXRa-UAS-bla, beta-lactamase reporter, 18 h; 530 nm emission.
Assay [18] addresses Retinoic acid receptor RXR-alpha (Homo sapiens) (UniProt P19793). Described as above.
In assay [19] the target is Thyroid hormone receptor beta (Homo sapiens) (UniProt P10828). As to the kind of experiment: qHTS assay for small molecule antagonists of thyroid hormone receptor beta signaling (AID 588547; active = well fitted inhibition curve with a large enough effect in the signal ratio, with a control signal flat, not every such curve was filed as active; the % refers to the signal ratio;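 note: cells stimulated with 0.4 nM T3 agonist during compound exposure; series mostly up to about 77 µM; % is set by controls: 0 for no effect and ±100 for the full control effect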). Conditions: TR-UAS-bla HEK293, beta-lactamase ratio, antagonist mode, 18 h. In outline: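 TR-UAS-bla GripTite HEK293 cells in 2% charcoal/dextran FBS medium were preincubated 4 h at 37 C, given compound (0.59 nM to 92 uM) plus 0.4 nM T3 (final) for 18 h, then CCF4 for 2 h at RT; Hill fit gave IC50.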

The target in assay [20] is Peroxisome proliferator-activated receptor gamma (Homo sapiens) (UniProt P37231). As to the kind of experiment: qHTS assay for small molecule agonists of peroxisome proliferator-activated receptor gamma signaling (AID 588536; active = well fitted curve in the direction sought with a large enough effect in the signal ratio, with a control signal flat, not every such curve was filed as active; the % refers to the signal ratio;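 note: 0% = DMSO basal wells and 100% = rosiglitazone at 2 µM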). The gist of the method: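 Test agents, titrated, stimulated HEK293 UAS-bla cells overnight (16 h, 37 C). Substrate CCF4 was then added for two hours at room temperature before fluorescence reading.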
Chain of Peroxisome proliferator-activated receptor gamma (Homo sapiens) (P37231 whole entry, looked up): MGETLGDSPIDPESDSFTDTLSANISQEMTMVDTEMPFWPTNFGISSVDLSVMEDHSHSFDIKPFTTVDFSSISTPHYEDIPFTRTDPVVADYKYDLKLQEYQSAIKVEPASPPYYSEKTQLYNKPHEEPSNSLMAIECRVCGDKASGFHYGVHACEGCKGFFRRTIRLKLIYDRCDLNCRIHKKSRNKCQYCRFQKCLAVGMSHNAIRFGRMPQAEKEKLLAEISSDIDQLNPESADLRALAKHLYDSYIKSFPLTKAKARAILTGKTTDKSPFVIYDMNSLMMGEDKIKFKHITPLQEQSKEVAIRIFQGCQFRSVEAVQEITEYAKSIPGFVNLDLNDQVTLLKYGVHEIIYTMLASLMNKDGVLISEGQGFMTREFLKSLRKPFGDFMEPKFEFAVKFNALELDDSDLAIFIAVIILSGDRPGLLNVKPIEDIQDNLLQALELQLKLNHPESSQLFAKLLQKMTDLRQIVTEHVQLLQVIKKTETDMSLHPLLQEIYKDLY

Results filed as inconclusive are left out. Activity calls are given as the source filed them. Unless noted, calls come from the whole dose curve; as a rule, active = well fitted curve in the direction sought with a large enough effect; inconclusive = small, poorly fitted or top-dose-only effect, or another doubt; inactive = no such curve, though single readings can be large; an effect the other way counts as inactive or inconclusive.

Chain of Peroxisome proliferator-activated receptor alpha (Homo sapiens) (Q07869 whole entry, looked up): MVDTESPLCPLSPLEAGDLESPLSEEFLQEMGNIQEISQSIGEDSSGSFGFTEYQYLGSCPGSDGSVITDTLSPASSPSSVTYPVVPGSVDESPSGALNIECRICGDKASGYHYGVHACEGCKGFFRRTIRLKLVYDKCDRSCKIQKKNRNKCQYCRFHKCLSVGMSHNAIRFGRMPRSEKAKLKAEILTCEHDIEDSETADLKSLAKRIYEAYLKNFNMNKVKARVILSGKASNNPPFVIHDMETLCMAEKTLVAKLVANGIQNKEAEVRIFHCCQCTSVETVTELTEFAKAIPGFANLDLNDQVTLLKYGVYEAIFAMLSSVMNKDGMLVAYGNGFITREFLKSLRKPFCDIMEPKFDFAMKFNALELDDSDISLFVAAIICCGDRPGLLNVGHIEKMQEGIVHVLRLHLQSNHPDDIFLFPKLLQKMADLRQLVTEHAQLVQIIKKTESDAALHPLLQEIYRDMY
Chain of Peroxisome proliferator-activated receptor delta (Homo sapiens) (Q03181 whole entry, looked up): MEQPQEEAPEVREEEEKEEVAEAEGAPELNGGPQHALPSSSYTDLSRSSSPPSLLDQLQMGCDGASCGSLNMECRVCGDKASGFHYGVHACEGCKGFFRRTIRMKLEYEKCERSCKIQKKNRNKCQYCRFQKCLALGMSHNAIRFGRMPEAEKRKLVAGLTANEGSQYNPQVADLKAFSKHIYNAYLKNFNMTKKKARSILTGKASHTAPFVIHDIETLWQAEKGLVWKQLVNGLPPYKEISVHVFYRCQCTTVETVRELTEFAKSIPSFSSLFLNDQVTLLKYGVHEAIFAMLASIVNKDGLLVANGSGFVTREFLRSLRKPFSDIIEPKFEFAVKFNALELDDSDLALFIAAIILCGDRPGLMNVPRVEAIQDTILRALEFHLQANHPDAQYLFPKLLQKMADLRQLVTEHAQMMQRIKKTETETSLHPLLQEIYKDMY
Chain of Vitamin D3 receptor (Homo sapiens) (P11473 whole entry, looked up): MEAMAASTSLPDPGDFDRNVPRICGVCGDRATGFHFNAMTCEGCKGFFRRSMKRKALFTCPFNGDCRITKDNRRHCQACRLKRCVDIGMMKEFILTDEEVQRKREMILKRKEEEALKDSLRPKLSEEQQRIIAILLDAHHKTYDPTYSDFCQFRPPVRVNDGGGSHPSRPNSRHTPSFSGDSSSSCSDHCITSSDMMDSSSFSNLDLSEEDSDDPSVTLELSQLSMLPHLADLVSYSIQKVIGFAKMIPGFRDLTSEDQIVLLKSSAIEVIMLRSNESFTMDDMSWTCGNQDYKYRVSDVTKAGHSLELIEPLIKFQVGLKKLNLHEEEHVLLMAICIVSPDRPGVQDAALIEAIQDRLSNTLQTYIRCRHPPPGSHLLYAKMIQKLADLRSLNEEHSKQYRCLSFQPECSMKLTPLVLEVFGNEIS

In the case of `COC(=O)C(C)Oc1ccc(Oc2ncc(C(F)(F)F)cc2Cl)cc1` (configuration not stated), the Potency result in assay [1], in assay [3], in assay [4], in assay [5], in assay [11] and in [14] was “inactive” throughout. Also, the max response in assay [2] is -16.8%; in [6], 5.42%; in [7], -74.4% (inactive); in [10] it was 0.508% (inactive); in assay [12] it was -10.2% (inactive); in [13], -21.9% (inactive). Besides, the max response in [15] was -3.2% (inactive). The activation in assay [8] was -4.64% (inactive); in assay [9] it was 0.251% (inactive). Besides, in assay [16], the call was inactive.
In the case of `Nc1cc(Cl)c(O)c(Cl)c1`, the Potency entry in [5] and in [14] was “inactive” each time. Moreover, the activation in [8] is -2.82% (inactive); in assay [9], 0.138% (inactive). Further, the max response in [10] was -5.8% (inactive); in [12] it was -17.9% (inactive); in [13] it was -19.5% (inactive); in assay [15] it was 0.356% (inactive). Further, the Potency in assay [11] was 68.6 µM (active). The outcome in [16] was inactive.
As for `O=S(=O)(O)c1ccc(N=Nc2c(O)ccc3cc(S(=O)(=O)O)ccc23)cc1`, the Potency result in [1], in assay [3], in [4], in assay [18], in [5] and in assay [11] was “inactive” each time. Moreover, the Potency result in assay [14] is “inactive”. Also, the max response was -5.34% in assay [2]; -4.64% in assay [17]; -15.1% in assay [6]; -6.14% (inactive) in [7]; -7.14% (inactive) in [10]; -22.3% (inactive) in assay [12]. Also, the max response in assay [13] was -13.8% (inactive); in assay [15] it was -7.92% (inactive). In addition, in assay [19], the activity change % (negative = inhibition) is -13.9% (inactive). For the same compound, the activation in assay [9] was -1.77% (inactive). The compound was classed as inactive in assay [16].
As to `O=C(O)c1cc2ccccc2cc1O`, the Potency result in assay [4], in [18], in assay [5] and in assay [14] was “inactive” throughout. Besides, the max response in assay [17] is 18.1%; in assay [6], 2.59%; in assay [7], -6.59% (inactive); in [10], 7.01% (inactive); in assay [12] it was -1.53% (inactive); in assay [13], -12.6% (inactive). The max response in [15] is 0.928% (inactive). The activity change % (negative = inhibition) in assay [19] was -1.94% (inactive).
Turning to `CO[Si](CCCNCCN)(OC)OC`, the max response in [2] is 40.3%; in [17], 7.5%; in [6] it was -7.95%; in [7], 2.04% (inactive); in assay [10], 0.748% (inactive); in assay [12], 2.71% (inactive). Also, the max response in assay [13] is -6.23% (inactive); in assay [15], 4.5% (inactive). In addition, the Potency result in [3], in [4], in [5], in [11] and in assay [14] was “inactive” in each case. For the same compound, the compound was classed as inactive in assay [20] and in assay [16]. Besides, the activity change % (negative = inhibition) in [19] is 7.69% (inactive).
Take `CCCCN(CCCC)CCCCCCN(CCCC)CCCC`: the Potency result in assay [1], in assay [3], in [4], in assay [18], in assay [5] and in assay [11] was “inactive” each time. Besides, the Potency result in assay [14] is “inactive”. The max response in assay [2] was 6.65%; in assay [17], -14.8%; in assay [10] it was -0.567% (inactive); in assay [12] it was -9.43% (inactive); in [13], -21.9% (inactive); in assay [15] it was 4.27% (inactive). The result in [20] and in [16] was inactive. Further, the activity change % (negative = inhibition) in assay [19] is 10% (inactive). For the same compound, the activation in [8] is -4.69% (inactive); in assay [9] it was 1.73% (inactive).
`C=C[Si](C)(C)O[Si](C)(C)C=C`: the Potency entry in assay [1], in assay [4], in assay [18], in assay [11] and in assay [14] was “inactive” each time. In addition, the outcome in [20] and in assay [16] was inactive. Besides, the max response is 11.5% in [17]; -11.2% in assay [6]; -0.957% (inactive) in assay [7]; -1.71% (inactive) in assay [10]; -2.71% (inactive) in assay [12]; -5.1% (inactive) in [13]. Also, the max response in assay [15] is 0.719% (inactive). Moreover, the activity change % (negative = inhibition) in assay [19] was 3.28% (inactive). Besides, the activation in assay [8] is -3.83% (inactive); in assay [9] it was -1.78% (inactive).
